Results published in PubChem BioAssay.
Calls of active or inactive are those of the source.

Legend:
[1] = binders of probe aFSTL3 on microarray, primary screen, stem cell growth factor project, biochemical, small-molecule microarray, fluorescence 635/667 (AID 1064); details: higher = more signal;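 further: measures binding of the biotinylated anti-FSTL3 antibody to printed compounds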
[2] = binders from COS7 lysate, DM2A8 probe, primary screen, torsin A project, cell lysate, small-molecule microarray, fluorescence 635/667 (AID 1065); details: higher = more signal, COS7 lysate expressing mutant human TOR1A
[3] = binders of probe aFGF2 on microarray, primary screen, stem cell growth factor project, biochemical, small-molecule microarray, fluorescence 635/667 (AID 1067); details: higher = more signal;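 further: measures binding of biotinylated aFGF2 protein to printed compounds on slides; z-score merges feature fluorescence and signal-to-noise across triplicate slides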
[4] = binders of probe aFGF10 on microarray, primary screen, stem cell growth factor project, biochemical, small-molecule microarray, fluorescence 635/667 (AID 1071); details: higher = more signal;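 further: score merges 667 nm spot intensity and signal to noise from triplicate slides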
[5] = target: Neurogenic locus notch homolog protein 2 (Homo sapiens) (UniProt Q04721); assay: Notch2 binders on small-molecule microarrays, primary screen, biochemical, small-molecule microarray, 635 nm fluorescence, stem cell growth factors (AID 1073); details: Notch2 binding, higher = more signal
[6] = target: Pro-neuregulin-1, membrane-bound isoform (Homo sapiens) (UniProt Q02297); assay: NRG1 binders on small-molecule microarrays, primary screen, psychiatric disease protein project, biochemical, small-molecule microarray, fluorescence 635/667 (AID 1075); details: NRG1 binding, 635 nm fluorescence, higher = more signal;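 further: score combines 667 nm spot fluorescence with signal to noise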
Sequence of Pro-neuregulin-1, membrane-bound isoform (Homo sapiens) (Q02297 whole entry, looked up, the tested form may be a part, canonical isoform): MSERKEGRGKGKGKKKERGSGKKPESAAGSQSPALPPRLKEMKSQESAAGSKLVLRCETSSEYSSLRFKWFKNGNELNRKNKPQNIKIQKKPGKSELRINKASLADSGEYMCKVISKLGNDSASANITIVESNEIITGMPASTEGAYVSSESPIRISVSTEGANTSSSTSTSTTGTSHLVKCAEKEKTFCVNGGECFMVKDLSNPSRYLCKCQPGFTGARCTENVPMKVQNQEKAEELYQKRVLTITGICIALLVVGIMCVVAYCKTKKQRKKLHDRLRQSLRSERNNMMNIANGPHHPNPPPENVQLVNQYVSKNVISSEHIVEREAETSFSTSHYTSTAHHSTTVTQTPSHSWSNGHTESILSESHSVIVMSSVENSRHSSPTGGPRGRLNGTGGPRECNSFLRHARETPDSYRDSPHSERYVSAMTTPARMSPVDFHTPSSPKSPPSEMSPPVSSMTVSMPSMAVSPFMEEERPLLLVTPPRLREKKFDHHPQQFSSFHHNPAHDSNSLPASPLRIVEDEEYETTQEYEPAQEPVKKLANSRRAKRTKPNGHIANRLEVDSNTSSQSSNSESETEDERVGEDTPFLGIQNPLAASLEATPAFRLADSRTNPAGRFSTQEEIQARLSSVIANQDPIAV

[7] = test system: Neuregulin-1 EGF-like domain; assay: binders of neuregulin-1 EGF-like domain, primary screen, biochemical, small-molecule microarray, 635 nm fluorescence (AID 1081); details: small-molecule microarray binding, higher = more signal;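 further: binding of the protein to compounds printed on small-molecule microarray slides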
[8] = FRG1 promoter luciferase signal modulators, primary screen, FRG1 inhibition for FSHD, cell-based, C2C12 myotubes, firefly/Renilla luciferase, luminescence (AID 1084); details: higher = more signal, called active from +8 up or from −8 down
[9] = binders of probe aFST on microarray, primary screen, stem cell growth factor project, biochemical, small-molecule microarray, fluorescence 635/667 (AID 1086); details: higher = more signal;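 further: score merges 667 nm fluorescence with signal-to-noise of each printed compound spot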
[10] = binders of probe aHhip on microarray, primary screen, stem cell growth factor project, biochemical, small-molecule microarray, fluorescence 635/667 (AID 1087); details: higher = more signal;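 further: score merges spot fluorescence at 667nm with spot signal to noise ratio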
[11] = test system: PRMT1 (protein arginine N-methyltransferase 1); assay: PRMT1 binders on small-molecule microarrays, primary screen, biochemical, small-molecule microarray, 635 nm fluorescence (AID 1088); details: small-molecule microarray binding, higher = more signal;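 further: binding of Prmt1 protein to compounds spotted on small-molecule microarray slides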
[12] = yeast growth modulation, basal conditions, primary screen, YJM789 clinical isolate, OD600, 24 h (AID 1089);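 further: growth of clinical yeast isolate S. cerevisiae YJM 789 seeded 1000 cells per well; test concentration not given here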; details: S. cerevisiae YJM789 growth, higher = more signal, called active from +8 up or from −8 down
[13] = fission yeast growth modulation, primary screen, strain 972, OD600, 24 h, no modulator (AID 1090);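 further: basal condition with compound alone and no growth modifier present; test concentration not given here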; details: S. pombe 972 growth, higher = more signal, called active from +8 up or from −8 down
[14] = S. cerevisiae growth modulation with rapamycin, primary screen, strain BY4716, OD600, 96 h (AID 1091); details: higher = more signal, called active from +8 up or from −8 down; further: test concentration not given here
[15] = target: Torsin-1A-interacting protein 2 (Homo sapiens) (UniProt Q8NFQ8); assay: LULL1 binders on small-molecule microarray, primary screen, cell lysate, human LULL1 lysate, 635/667 nm fluorescence (AID 1092); details: hLULL1 lysate binding, 635 nm fluorescence, higher = more signal;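 further: probe is lysate of COS7 cells overexpressing human LULL1; score merges per-feature 667 nm fluorescence with signal-to-noise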
Sequence of Torsin-1A-interacting protein 2 (Homo sapiens) (Q8NFQ8 whole entry, looked up): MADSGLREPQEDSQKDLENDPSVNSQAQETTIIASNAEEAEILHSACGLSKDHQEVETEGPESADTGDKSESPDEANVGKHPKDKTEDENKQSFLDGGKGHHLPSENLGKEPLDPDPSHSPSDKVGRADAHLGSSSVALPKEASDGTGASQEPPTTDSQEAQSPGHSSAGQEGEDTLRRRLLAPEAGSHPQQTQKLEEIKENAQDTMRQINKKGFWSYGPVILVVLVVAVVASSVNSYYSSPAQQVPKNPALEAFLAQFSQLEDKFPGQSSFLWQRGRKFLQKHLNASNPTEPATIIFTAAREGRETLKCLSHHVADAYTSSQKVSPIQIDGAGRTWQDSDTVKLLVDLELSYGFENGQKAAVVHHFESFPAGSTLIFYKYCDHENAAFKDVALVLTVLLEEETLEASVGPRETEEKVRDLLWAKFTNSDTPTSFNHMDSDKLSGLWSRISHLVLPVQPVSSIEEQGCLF

[16] = E. coli growth modulation, two-sided OD650, primary screen, E. coli filamentation project, strain DRC41, 24 h (AID 1093); details: OD650, 24 h, higher = more signal, called active from +8 up or from −8 down;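 further: MC1000 strain lacking acrAB efflux and sulA so SOS filamentation is blocked; test concentration not given here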
[17] = small-molecule microarray binders of probe aLefty2, primary screen, biochemical, biotinylated probe, 635/667 nm fluorescence (AID 1094); details: higher = more signal;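 further: score merges spot fluorescence near 667 nm with spot signal-to-noise ratio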
[18] = test system: Noggin (protein binding on small-molecule microarray); assay: Noggin binders on small-molecule microarray, primary screen, biochemical, 635/667 nm fluorescence (AID 1095); details: 635 nm fluorescence, higher = more signal;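 further: score merges 667 nm feature fluorescence with signal to noise over triplicate slides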
[19] = target: Neurogenic locus notch homolog protein 3 (Homo sapiens) (UniProt Q9UM47); assay: NOTCH3 binders on small-molecule microarray, primary screen, biochemical, 635/667 nm fluorescence (AID 1096); details: NOTCH3 binding, 635 nm fluorescence, higher = more signal
Sequence of Neurogenic locus notch homolog protein 3 (Homo sapiens) (Q9UM47 whole entry, looked up): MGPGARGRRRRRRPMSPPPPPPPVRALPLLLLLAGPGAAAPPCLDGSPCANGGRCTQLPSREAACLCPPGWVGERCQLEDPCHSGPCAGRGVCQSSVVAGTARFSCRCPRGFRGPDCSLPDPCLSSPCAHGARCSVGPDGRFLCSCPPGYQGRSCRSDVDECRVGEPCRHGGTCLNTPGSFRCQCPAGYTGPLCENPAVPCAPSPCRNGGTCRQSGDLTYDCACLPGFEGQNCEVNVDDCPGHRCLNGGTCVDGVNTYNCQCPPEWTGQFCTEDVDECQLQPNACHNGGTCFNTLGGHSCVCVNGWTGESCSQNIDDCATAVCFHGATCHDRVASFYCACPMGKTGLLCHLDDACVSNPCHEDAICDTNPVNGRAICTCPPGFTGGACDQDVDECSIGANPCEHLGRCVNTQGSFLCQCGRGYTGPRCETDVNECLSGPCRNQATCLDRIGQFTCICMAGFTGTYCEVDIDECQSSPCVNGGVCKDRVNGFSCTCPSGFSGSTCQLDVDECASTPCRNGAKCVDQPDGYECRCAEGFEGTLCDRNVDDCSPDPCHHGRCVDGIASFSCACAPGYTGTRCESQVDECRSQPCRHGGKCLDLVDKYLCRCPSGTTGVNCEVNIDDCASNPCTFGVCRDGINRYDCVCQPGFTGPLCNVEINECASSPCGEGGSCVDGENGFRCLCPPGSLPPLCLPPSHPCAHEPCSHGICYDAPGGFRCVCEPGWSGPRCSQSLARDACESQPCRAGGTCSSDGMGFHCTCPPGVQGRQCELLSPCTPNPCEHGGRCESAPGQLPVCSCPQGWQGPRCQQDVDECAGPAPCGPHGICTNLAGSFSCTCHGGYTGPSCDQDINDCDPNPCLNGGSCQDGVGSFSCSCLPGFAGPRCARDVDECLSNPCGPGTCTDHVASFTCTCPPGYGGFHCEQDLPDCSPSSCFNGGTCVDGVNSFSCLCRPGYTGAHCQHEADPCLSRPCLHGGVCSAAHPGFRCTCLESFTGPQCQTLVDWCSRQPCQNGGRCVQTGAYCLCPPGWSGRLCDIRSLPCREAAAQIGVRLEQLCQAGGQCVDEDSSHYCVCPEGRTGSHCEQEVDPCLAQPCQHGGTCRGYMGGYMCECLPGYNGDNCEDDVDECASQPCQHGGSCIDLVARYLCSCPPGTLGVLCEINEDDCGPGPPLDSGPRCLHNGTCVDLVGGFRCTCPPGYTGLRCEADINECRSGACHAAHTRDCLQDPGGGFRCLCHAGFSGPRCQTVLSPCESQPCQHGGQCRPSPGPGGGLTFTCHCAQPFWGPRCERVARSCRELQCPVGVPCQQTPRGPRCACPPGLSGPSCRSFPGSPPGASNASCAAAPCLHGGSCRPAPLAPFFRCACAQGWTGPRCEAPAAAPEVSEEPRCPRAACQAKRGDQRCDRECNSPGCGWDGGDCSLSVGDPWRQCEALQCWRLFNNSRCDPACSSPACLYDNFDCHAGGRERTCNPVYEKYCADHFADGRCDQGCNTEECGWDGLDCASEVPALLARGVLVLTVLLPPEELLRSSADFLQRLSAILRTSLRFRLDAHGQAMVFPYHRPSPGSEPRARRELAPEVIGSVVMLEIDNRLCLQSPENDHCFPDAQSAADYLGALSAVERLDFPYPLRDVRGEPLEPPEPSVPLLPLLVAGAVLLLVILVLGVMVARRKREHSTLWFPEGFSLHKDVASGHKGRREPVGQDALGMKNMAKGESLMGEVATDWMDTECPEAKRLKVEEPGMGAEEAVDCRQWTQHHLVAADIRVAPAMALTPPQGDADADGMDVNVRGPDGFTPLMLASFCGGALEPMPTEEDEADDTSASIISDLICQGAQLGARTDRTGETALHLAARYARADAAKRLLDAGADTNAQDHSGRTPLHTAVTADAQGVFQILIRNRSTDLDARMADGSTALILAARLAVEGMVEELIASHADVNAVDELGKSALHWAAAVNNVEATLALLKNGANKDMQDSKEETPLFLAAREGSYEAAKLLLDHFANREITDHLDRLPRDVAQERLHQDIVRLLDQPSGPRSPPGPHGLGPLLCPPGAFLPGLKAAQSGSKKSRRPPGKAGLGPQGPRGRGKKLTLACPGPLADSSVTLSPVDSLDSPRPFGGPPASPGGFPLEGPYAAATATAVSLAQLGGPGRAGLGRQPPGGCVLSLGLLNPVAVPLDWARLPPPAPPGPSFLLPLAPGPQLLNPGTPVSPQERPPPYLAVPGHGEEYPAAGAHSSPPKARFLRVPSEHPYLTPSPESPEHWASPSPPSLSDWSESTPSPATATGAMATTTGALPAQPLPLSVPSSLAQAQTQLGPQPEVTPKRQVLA

[20] = small-molecule microarray binders of probe aEGFR, primary screen, biochemical, biotinylated probe, 635/667 nm fluorescence (AID 1097); details: higher = more signal;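 further: probe is a biotinylated anti-EGFR antibody binding compounds printed on slides; score combines fluorescence near 667 nm and signal to noise of each spot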

Structure (SMILES) | composite z-score [1] | composite z-score [2] | composite z-score [3] | composite z-score [4] | composite z-score [5] | composite z-score [6] | composite z-score [7] | z-score [8] | composite z-score [9] | composite z-score [10] | composite z-score [11] | z-score [12] | z-score [13] | z-score [14] | composite z-score [15] | z-score [16] | composite z-score [17] | composite z-score [18] | composite z-score [19] | composite z-score [20]
COCCCNC(=O)[C@@H]1c2ccccc2C(=O)N(Cc2cc(C(F)(F)F)cc(C(F)(F)F)c2)[C@H]1c1ccc(CO)cc1 | -0.468 | 0.668 | -0.182 | -0.568 | -0.0254 | 0.686 | 0.887 | 0.309 (inactive) | 1.49 | -0.34 | -0.217 | 0.109 (inactive) | 0.144 (inactive) | -0.405 (inactive) | 0.928 | 0.329 (inactive) | -0.164 | -0.441 | -0.305 | 0.45
C=CCC(OC(C)=O)[C@@H]1[C@@H](N(Cc2cc3ccccc3o2)C(=O)c2cccc3ccccc23)c2cc(OCCCO)ccc2N1C(=O)c1ccc2ccccc2c1 (stereo not given in full) | -0.16 | -0.267 | -0.0993 | 0.277 | -0.0361 | -0.223 | 0.272 | -4.21 (inactive) | 0.296 | -0.128 | -0.305 | 0.0315 (inactive) | -0.943 (inactive) | -0.0147 (inactive) | 0.583 | -0.234 (inactive) | 0.0826 | 0.413 | 0.222 | -0.139
C=C(COC)/C(=C/C[C@H](OC(=O)c1ccncc1)c1cccc(OCCO)c1)c1cnc2ccccc2c1 | -0.125 | 0.544 | -0.103 | 0.427 | 1.41 | 1.3 | 1.28 | 2.63 (inactive) | 0.841 | -0.134 | 1.54 | -2.15 (inactive) | -0.677 (inactive) | 0.0694 (inactive) | 1.75 | -0.0055 (inactive) | 0.0333 | 1.53 | 1.03 | -0.0025
COCCCNC(=O)[C@@H]1c2ccccc2C(=O)N(C2CCCCC2)[C@H]1c1ccc(CO)cc1 | 0.503 | -0.763 | -0.105 | -0.564 | -1.03 | 1.2 | 1.45 | -0.108 (inactive) | -0.341 | -0.236 | -0.158 | -0.0916 (inactive) | -0.769 (inactive) | -0.285 (inactive) | 2.86 | 0.216 (inactive) | -0.018 | -0.597 | -0.47 | -0.257
CCCCCN1CC=CC23O[C@@H]4C=CCOC(=O)[C@@H]4[C@H]2C(=O)N(CCCCCO)[C@@H]3C1=O (stereo not given in full) | 0.346 | 1.8 | -0.113 | -1.11 | -1.26 | -0.48 | 1.29 | 0.391 (inactive) | -0.883 | -0.261 | 0.421 | -1.16 (inactive) | 0.249 (inactive) | -1.02 (inactive) | 1.59 | 2.58 (inactive) | -0.121 | -0.361 | 0.103 | -0.167
CC1CC/C=C\[C@H]2OC34C=CCN(c5ccc(Cl)cc5)C(=O)[C@H]3N(CCCO)C(=O)[C@]4(C)C2C(=O)O1 (stereo not given in full) | 0.316 | -1.4 | -0.162 | -1.11 | -0.932 | 1.38 | 1.64 | -0.0856 (inactive) | -0.558 | -0.296 | -1.33 | 0.0887 (inactive) | -0.117 (inactive) | 1.13 (inactive) | -0.265 | -0.643 (inactive) | -0.154 | -0.774 | -0.105 | -0.151
CC1CC/C=C\[C@H]2OC34C=CCN(CCN5CCOCC5)C(=O)[C@H]3N(CCCCCCO)C(=O)[C@@H]4C2C(=O)O1 (stereo not given in full) | -0.0847 | -0.686 | -0.129 | -0.445 | -0.894 | -0.539 | 1.44 | 0.647 (inactive) | -0.493 | -0.171 | -0.592 | 0.0356 (inactive) | -0.573 (inactive) | 0.132 (inactive) | 0.318 | -0.263 (inactive) | -0.192 | -0.403 | -0.218 | -0.278
COC(=O)[C@@]1(Cc2ccccc2CN=[N+]=[N-])COC(c2ccc(OCCCO)cc2)=N1 | 1.28 | -1.34 | -0.245 | -0.565 | -1.79 | 0.305 | 0.62 | -0.988 (inactive) | -0.575 | -0.137 | 1.26 | -1.38 (inactive) | -6.67 (inactive) | -1.9 (inactive) | 3.04 | 0.441 (inactive) | 0.175 | -1.69 | -1.25 | -0.442
CCCC[C@H]1OB(O)C[C@H]2C1=C(C)C[C@H]1C(=O)C=CC(=O)[C@H]12 | -0.567 | -0.0474 | -0.0887 | 0.309 | 0.425 | 0.532 | 0.698 | 0.358 (inactive) | 0.189 | 0.176 | 1.24 | 0.111 (inactive) | -15.4 (active) | -0.0407 (inactive) | 1.01 | -0.0396 (inactive) | -0.0916 | 0.782 | 1.04 | -0.071
COCCOC(=O)N1C(=O)[C@@]2(c3cc(C#CC4=CCCCC4)ccc31)[C@H](C(=O)N1CCc3cc(OC)c(OC)cc3C1)[C@H]1C(=O)O[C@H](c3ccccc3)[C@H](c3ccccc3)N1[C@@H]2c1ccc(O)cc1 | -0.0908 | 0.271 | 0.0216 | 1.15 | 1.5 | 1.79 | 1.25 | -0.514 (inactive) | 0.153 | 0.0515 | 1.5 | 1.68 (inactive) | 0.94 (inactive) | 2.7 (inactive) | 2.68 | 0.951 (inactive) | 1.08 | 0.552 | 1.16 | 0.657
